Measured values published in PubChem BioAssay (EPA / NIEHS).
Calls of active or inactive are those of the source. Rule for the calls: active = hit-call score of the fitted dose curve at least 0.9, where 1 is the maximum; inactive = score below 0.9.

test: ATG_M_32_CIS: Attagene CIS-FACTORIAL HepG2 Assay for M32 Transcription Factor (Internal Marker) (AID 2282949); conditions: HepG2 Attagene cis-factorial M32 reporter, mRNA; actives raise or lower the signal;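 note: background control marker of the multiplexed CIS panel rather than a real target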
Protocol: ATG_CIS is a cell-based, multiplexed-readout assay that uses HepG2, a human liver cell line, with measurements taken at 24 hours after chemical dosing in a 24-well plate.ATG_M_32_CIS is one of 52 assay component(s) measured or calculated from the ATG_CIS assay. It is designed to make measurements of mRNA induction, a form of inducible reporter, as detected with fluorescence intensity signals by Reverse transcription polymerase chain reaction (RT-PCR) and Capillary electrophoresis technology.Data from the assay component ATG_M_32_CIS was analyzed into 1 assay endpoint. This assay endpoint, ATG_M_32_CIS, was analyzed with bidirectional fitting relative to DMSO as the negative control and baseline of activity. Using a type of inducible reporter, measures of mRNA for gain or loss-of-signal activity can be used to understand the background control at the transcription factor-level as they relate to the gene . Furthermore, this assay endpoint can be referred to as a secondary readout, because this assay has produced multiple assay endpoints where this one serves a background control function. To generalize the intended target to other relatable targets, this assay endpoint is annotated to the background measurement intended target family, where the subfamily is internal marker.
Human liver HepG2 cells are transiently transfected with multiple reporter transcription units (MRTUs) in 6-well plates using FuGene 6 reagent (Roche; 3 ml FuGene/1 mg DNA). The MRTU constructs are regulated by a cis-regulating element (promoter). […] A major difference between the CIS and TRANS system is that in CIS activities of endogenous TFs are measured, whereas the TRANS assay evaluates changes in activities of exogenous, chimeric NR-Gal4 proteins. […] At the end of 24 hour incubation, total RNA was isolated using TriZol reagent (Invitrogen). The isolated RNA is then reverse-transcribed using oligo(dT) primer and Mo-MLV reverse transcriptase (Invitrogen) with DNAse I (Ambion) treatment for 30 min. The one-tenth of the produced cDNA was amplified by PCR using Taq DNA polymerase (Invitrogen) and two reporter sequence-specific primers. The PCR products were fluorescently labeled by primer extension with 6-arboxyfluorescein (6-FAM) 5'-labeled reporter sequence-specific primer (2 min at 95 C, 20 s at 68 C and 10 min at 72 C) and these products were digested with 5U of HpaI (New England Biolabs) for 2h at 37 C. The fragments were purified using Qiaquick PCR columns (Qiagen), analyzed on an ABI 3130xL genetic analyzer (Applied Biosystems) with peak positions identified by using a set of X-rhodamine (ROX)-labeled MapMarker1000 molecular weight standards (BioVentures). The raw capillary electrophoresis data was processed using Attagraph software (Attagene).

outcome, inactive:
CCOC(=S)SSC(=S)OCC
Nc1cc([N+](=O)[O-])ccc1Cl
CC1(C)[C@@H]2CC[C@@]1(C)[C@H](O)C2
Nc1cccc(S(=O)(=O)c2cccc(N)c2)c1
COC(C)CCO (stereo not given)
O=C(O)Cc1cccc2ccccc12
O=C(Cl)c1cccc(C(=O)Cl)c1
CCc1ccc(C=O)cc1
C=CC(C)(O)CCC=C(C)CCC=C(C)C (stereo not given)
COc1ccc(OC)c(OC)c1
O=C(OCc1ccccc1)C(=O)OCc1ccccc1
CC(C)(C#N)c1cc(Cn2cncn2)cc(C(C)(C)C#N)c1
C[Si](O[Si](C)(C)C)O[Si](C)(C)C
CC(C)[C@@H]1CC[C@@H](C)CC1=O
CCCCCCCCCCCCCCCC(=O)OC[C@H](O)[C@H]1OC(=O)C(O)=C1O
C=CC(=O)OCCn1c(=O)n(CCOC(=O)C=C)c(=O)n(CCOC(=O)C=C)c1=O
Nc1cc(Cl)c(O)c(Cl)c1
CC(C)(CO)[N+](=O)[O-]
CC1COc2ccccc2N1C(=O)C(Cl)Cl (stereo not given)
Cc1c(N(C)C)c(=O)n(-c2ccccc2)n1C
CCc1c(C)cc(N)c(CC)c1N
C[C@]12CC[C@H]3[C@@H](CCC4=CC(=O)CC[C@@]43C)[C@@H]1CC[C@@H]2C(=O)CO
CC(C)(N)CO
NNc1nc(-c2ccc(N)cc2)cs1
C=CC(=O)NCOCC(C)C
OC1OC[C@@H](O)[C@H](O)[C@H]1O (stereo not given in full)
COCCCOc1ccnc(CS(=O)c2nc3ccccc3[nH]2)c1C (stereo not given)
CCCCCNCCCCC
CCCc1c(OCCCOc2ccc(OCC(=O)O)cc2)ccc(C(C)=O)c1O
CCCCCC(CO)CCC (stereo not given)
CNCCCC12CCC(c3ccccc31)c1ccccc12
CCN(CC)c1ccc(C(=C2C=CC(=[N+](CC)CC)C=C2)c2ccc(S(=O)(=O)O)cc2S(=O)(=O)[O-])cc1
S=C(S)NCCNC(=S)S
CC(=O)OCc1ccc2c(c1)OCO2
CC1(C)CCC(C)(C)c2cc(C(=O)Nc3ccc(C(=O)O)cc3)ccc21
COc1nc(C)nc(N)n1
N#Cc1nc(Cl)c(Cl)c(Cl)c1Cl
CCCCNC(=O)NS(=O)(=O)c1ccc(C)cc1
OC1C(O)C(O)C(O)C(O)C1O (stereo not given)
CCCCCCOC(=O)CC
